# Assay results taken from publication PMC12136788.
# Whole data set: some 5,800 sequences, median “enrichment r” near 0.68, cut for the highest 2% near 11. A selection follows.
# T1: UNK ZnF1-6 (called full-length) (human, UniProt Q9C0B0 30-357)
# T1 sequence: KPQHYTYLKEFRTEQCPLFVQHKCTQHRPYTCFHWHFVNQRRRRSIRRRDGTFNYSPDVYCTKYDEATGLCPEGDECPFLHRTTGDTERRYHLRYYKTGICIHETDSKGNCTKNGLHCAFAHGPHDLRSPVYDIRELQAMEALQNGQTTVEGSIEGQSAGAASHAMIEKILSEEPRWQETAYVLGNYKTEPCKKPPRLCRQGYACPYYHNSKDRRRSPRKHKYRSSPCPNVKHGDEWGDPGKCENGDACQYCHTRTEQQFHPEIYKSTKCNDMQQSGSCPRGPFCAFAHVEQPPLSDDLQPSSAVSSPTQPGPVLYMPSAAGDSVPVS
# B1: ENSG00000143373:stop:overlap|stop_codon|ENSG00000143373|stop_codon|NA|stop_codon (ssRNA)
# RNA: GGGAGUUCUACAGUCCGACGAUCACUUCCGCACGCAUGGCAUGGCGUUCAUCAGGGCUCGGCAGGGGGCUGUUGGGGACAACUAGUCUCCAAGGCCUGGGACUGACCAGCCCCUUCCUCUUGGAGCCUGGUUUUCCCUACUGCCAACAGAGGAUUGAGCAUCA
# B2: ENSG00000136451:be:win_2201|3pUTR|ENSG00000136451|bound_else_gene|NA|bound_elsewhere_windowed (ssRNA)
# RNA: GGGAGUUCUACAGUCCGACGAUCAUUGUGACCUGAUAUUUGGAGAUGUAAAUAUUGCUCAGCAUAUUAAUCCCGAUGGAAUAUAGCAUUGUAGUUGACUUUUUAAAAAAAAAAAAAAUUUAAAAAAAAUCUACAAAUUGUGUUCAACAGAGGAUUGAGCAUCA
# B3: chr3:11298707:11298833:+|CDS|ENSG00000197548|unk|total|mutant (ssRNA)
# RNA: GGGAGUUCUACAGUCCGACGAUCAUAAUGGCGGCAGCUACGGGGGAUCCUGGACUCUCUAAACUGCAGUUUGCCCCUUUCCGCCGUGCCUUGGAUGUUGGGUUUUGGCAUGAGUUGACCCAGAAGAAGCUGAACGAGUAUCGGCAACAGAGGAUUGAGCAUCA
# B4: chrX:15345595:15346132:-|three_prime_utr|ENSG00000165197|control|control|control (ssRNA)
# RNA: GGGAGUUCUACAGUCCGACGAUCCAGACCAACCUUCCAUUCACACCAGCUAAGGAGUCCCUGGUUCAUUGAUGGAUGUCUUCUAGCUGCAGAUGCCUCUGCGCACCAAGGAAUGGAGAGGAGGGGACCCAUGUAAUCCUUUUGCAACAGAGGAUUGAGCAUCA
# B5: chrX:65741840:65741941:+|3pUTR|ENSG00000147065|msi1|FALSE|unique (ssRNA)
# RNA: GGGAGUUCUACAGUCCGACGAUCAAAUUGUUUUUGGAGGGGUUUAUGCUCAAUCCAUGUUCUAUUUCAGUGCCAAUAAAAUUUAGGAAGACUUCACAGUGACUCAAUCGUUCUUUGUGGUAUGAGUGGGUAGCUGUAAGAUAUCAACAGAGGAUUGAGCAUCA
# B6: chr10:72011937:72012038:+|3pUTR|ENSG00000122863|msi1|total|mutant (ssRNA)
# RNA: GGGAGUUCUACAGUCCGACGAUCCAUACACCGCAGGUGGUCACCGAGUUAUUUUCCAAAAGCUGAGGAACAUAAAGCAAAUUCCGGCUUUUGUCCUUCUGCAAUACAUGCACUUGAAAAUAAACAGAAAAGAGAUGUUUAAUACAACAGAGGAUUGAGCAUCA
# B7: chr17:50110931:50111032:+|3pUTR|ENSG00000005882|unk|total|mutant (ssRNA)
# RNA: GGGAGUUCUACAGUCCGACGAUCUGUGCCCAGACAUGUGUGCUCAGGGUGGCUUUCUCCCCCGGACCUUCUGUGUAUACCGUCCGUUUUAUAACCCUGAAUGCCCCCACCCUUCCCCUAAGCACACAGGGGUUAAAGCUGUGUCAACAGAGGAUUGAGCAUCA
# B8: chr6:132588675:132589686:-|CDS|ENSG00000135569|control|control|control (ssRNA)
# RNA: GGGAGUUCUACAGUCCGACGAUCUGCCAAGACCCUGGGCAUUGCUGUGGGCAUAUACCUCUUGUGCUGGCUGCCCUUCACCAUAGACACGAUGGUCGACAGCCUCCUUCACUUUAUCACACCCCCACUGGUCUUUGACAUCUUCAACAGAGGAUUGAGCAUCA
# B9: chr2:1632407:1632508:-|3pUTR|ENSG00000130508|msi1|total|mutant (ssRNA)
# RNA: GGGAGUUCUACAGUCCGACGAUCUUGGUAAGUGAUUGAUAAAAAUUGGUUGGUGUUUCAUGACAUGUGGACUUCUUUUGAAACCGCAAGUCAAAUGCCGUGACCAAAUUGUGGAAGAGAUUUCUGUCAAACCGGAAAUGUGUACAACAGAGGAUUGAGCAUCA
# B10: ENSG00000198589:be:win_3901|CDS|ENSG00000198589|bound_else_gene|NA|bound_elsewhere_windowed (ssRNA)
# RNA: GGGAGUUCUACAGUCCGACGAUCUCUACUGUGUUUCGUAUUCCUGAGUUCAACUGGUCUCAGAUGCAUCAACGUUUGCUCACUGAUCUAUUAUUUUCAAUAGAAACAGAUAUACAGAUGUGGAGAAGCCAUUCAACAAAGACACAACAGAGGAUUGAGCAUCA
# B11: chr6:21593967:21594078:+|5pUTR|ENSG00000124766|unk|FALSE|bound_elsewhere (ssRNA)
# RNA: GGGAGUUCUACAGUCCGACGAUCUUAGUGCCGAUUCCGCCCACAGAGAGUCCUGGAGCCACAGUCUUUUUUGCUUUGCAUUGUAGGAGAGGGACUAAGUGCUAGAGACUAUGUCGCUUUCCUGAGCUACCGAGAGCGCUCGUGCAACAGAGGAUUGAGCAUCA
# B12: chr9:88477803:88477904:+|3pUTR|ENSG00000106723|msi1|FALSE|bound_elsewhere (ssRNA)
# RNA: GGGAGUUCUACAGUCCGACGAUCGACAAUACAAGACAUGAAUCUAUGUAUAAAAUUUAUCGGCCUUUCUCAUUUACCUGCUCUAGUAUUAUUGUAUUGUGUGUGCGUGCGUGUGUGAUGUCAGGCUGCCACGUAAAACUUCAGCAACAGAGGAUUGAGCAUCA
# B13: chr17:68278117:68278284:-|CDS|ENSG00000108932|unk|FALSE|unique (ssRNA)
# RNA: GGGAGUUCUACAGUCCGACGAUCGCUUUGUUCCAAAGCCAAUGUGUAUACUGAAGUGCCUGAUGGAGGAUGGGGCUGGGCGGUAGCUGUUUCAUUUUUCUUCGUUGAAGUCUUCACCUACGGCAUCAUCAAGACAUUUGGUGUCAACAGAGGAUUGAGCAUCA
# B14: ENSG00000112146:stop:overlap|stop_codon|ENSG00000112146|stop_codon|NA|stop_codon (ssRNA)
# RNA: GGGAGUUCUACAGUCCGACGAUCACACCCCCUUGUUCUUCGCCAGAGUAAGGAGCUACACAGCUUUCUCAGAAAGGCCUCUGUAGAGCCUCAAGUCCAGUCCUCUAUCACUUUUGCAUGAAUUAAAGUAUAUAGCGCAAAAGACAACAGAGGAUUGAGCAUCA
# B15: ENSG00000070961:be:win_5851|3pUTR|ENSG00000070961|bound_else_gene|NA|bound_elsewhere_windowed (ssRNA)
# RNA: GGGAGUUCUACAGUCCGACGAUCAUGAAUGUAAUUACCAAAAGAUUUAGAAGUGCAUGUGCUUUGGAGGAUUUGUAUUGAGCUUUUACAGUAUUCAUUUUUCAACUCAAGGCAAUGGCUUUCUACACCAACUCUAAUCCAUAACAACAGAGGAUUGAGCAUCA
# B16: ENSG00000070961:be:win_3451|CDS|ENSG00000070961|bound_else_gene|NA|bound_elsewhere_windowed (ssRNA)
# RNA: GGGAGUUCUACAGUCCGACGAUCAGGAUAGAAGAUUCAGAGCCUCAUAUCCCCCUUAUUGAUGACACUGAUGCCGAAGAUGAUGCUCCUACAAAACGUAACUCCAGUCCUCCACCCUCUCCCAACAAAAAUAACAAUGCUGUUCAACAGAGGAUUGAGCAUCA
# B17: chr11:61866962:61867357:+|3pUTR|ENSG00000134824|msi1|FALSE|unique (ssRNA)
# RNA: GGGAGUUCUACAGUCCGACGAUCAGAUUCAGGGGAAGGGCAGGCACCAACAACUCAGAAUGGGGGCUUUCGGGGAGGGCGCCUAGUCCCCCCAGCUCUAAGCAGCCAGGAGGGACCUGCAUCUAAGCAUCUGGGUUGCCAUGGCAACAGAGGAUUGAGCAUCA
# B18: chr2:32508095:32508220:+|CDS|ENSG00000115760|unk|total|mutant (ssRNA)
# RNA: GGGAGUUCUACAGUCCGACGAUCAGCCGAAGCCGCUUCUGCUGUCUGCCUCCGACUACAUCGUCCACGGGAUGCCAGCACAUCCGGCCUUUCACAAAUUAAAUUAUUGGGGCUCACUGCUUUUGGUACCACCUCUUCUGCAACCAACAGAGGAUUGAGCAUCA
# B19: chr14:92797766:92797867:+|CDS|ENSG00000066455|msi1|total|mutant (ssRNA)
# RNA: GGGAGUUCUACAGUCCGACGAUCCAUUUUGUGCGAAGAAAAAAGUCAGAACCUGAUGAUGAGCUGCUGUUUGAUUUUCUUAACCGUUCACAGAAGGAGCCUACCGGGAGGGUGGAAAUCAGAAAGGAAAAAGGCAAGACACCUCAACAGAGGAUUGAGCAUCA
# B20: chr18:70325936:70326038:+|CDS|ENSG00000170677|unk|total|mutant (ssRNA)
# RNA: GGGAGUUCUACAGUCCGACGAUCAGCUUUCGCUCCCAUGGUAAAACACUUCACACCCGAAUUGAGCACUCAAAUGGCCGGUUCCGCUUUUAUGAACAGCCAGAUGUGGAAGGACAUACGUCCACCGUUGAUCUAAUUGAGCAUCAACAGAGGAUUGAGCAUCA
# B21: chr11:43405833:43405939:+|CDS|ENSG00000052841|unk|FALSE|unique (ssRNA)
# RNA: GGGAGUUCUACAGUCCGACGAUCGGCCCAAACCCCUGACUGUUCCAUAACUGACUUCAGAAAAAGCCACACUCUGUCCUACUUAGUCAAAGAAUUAGAGGUUCGCAUGGAUCUGAAAGCCAAAAUGCCAGAUGACCAUGCACGCAACAGAGGAUUGAGCAUCA
# B22: chr6:1612588:1612689:+|3pUTR|ENSG00000054598|msi1|total|mutant (ssRNA)
# RNA: GGGAGUUCUACAGUCCGACGAUCUUUAUUCAUGGACUUGUUUUAAAAUGUAAAUUGCAACACCGUAAUUUAUUUUUAAUUUGCCGUUGGAUGUCGUGGACCAAACGCCAGAAAGUGUUCCCAAAACCUGACGUUAAAUUGCCUCAACAGAGGAUUGAGCAUCA
# Target: T1, UNK ZnF1-6 (called full-length)
# Assay: nsRBNS (natural sequence RNA bind-n-seq); RBNS binding buffer (assumed for nsRBNS): 25 mM Tris pH 7.5, 150 mM KCl, 3 mM MgCl2, 0.01% Triton X-100, 500 ug/ml BSA, 20 U/ml SUPERase-In, 4 C; UNK is unkempt and MSI1 is Musashi-1; names of the RNAs are library labels; protein concentration not given here; high values mean tight binding
row,Binder,binding signal [enrichment R]
1,B1,0.569
2,B2,0.637
3,B3,0.839
4,B4,0.639
5,B5,0.698
6,B6,0.34
7,B7,1.06
8,B8,0.967
9,B9,0.207
10,B10,0.382
11,B11,0.815
12,B12,1.09
13,B13,0.822
14,B14,0.367
15,B15,0.908
16,B16,0.813
17,B17,0.948
18,B18,0.577
19,B19,0.771
20,B20,0.461
21,B21,1.07
22,B22,0.325
